The list is not random: actives were taken first. Their share in the collection is about 12%.
Shiga inhibitor = inhibitors of Shiga toxin in Vero cells; Vero cells, Shiga toxin protein synthesis inhibition reporter; 290,000 compounds, 9.2% hits; inhibition, % at 38.7 µM; in the data active = inhibition mostly above about 28%, no sharp cut-off; inactive = mostly below about 43%
Cycloheximide cs = counter-screen hit for Shiga toxin inhibitors, cycloheximide; 300,000 compounds, 12% hits; max response, %; cell reporter, cycloheximide protein synthesis inhibition counterscreen; AID 2314; in the data active = max response mostly above about 13%, no sharp cut-off; inactive = mostly below about 14%; also: read at 38.3 µM for the half of the compounds with a filed dose
NS1 function inh = blocks influenza NS1 protein function; AID 2326; 270,000 compounds, 0.4% hits; Potency, µM (titrated, usually from 46.1 µM); also: actives are rising curves; nearly all actives have a fitted effect of over 50% in size
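Read-out: OD600 growth recovery of NS1-expressing budding yeast. Cells grown overnight at 30C in -URA glucose medium, washed, resuspended and diluted 1:100 in 2% galactose assay medium, pH 6.0. Same strain lacking NS1 served as positive control.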
SARS PLpro yeast = blocks SARS-CoV papain-like protease in a yeast assay; S. cerevisiae expressing SARS-CoV PLpro, growth rescue; Potency, µM (doses to about 32.9 µM), usual class: activators; 330,000 compounds, 0.19% hits; AID 485353; also: nearly all actives have a fitted effect of over 55% in size
Large screens that a line does not name were inactive. Unless noted, calls follow the shape of the full dose curve.

COc1ccc(N2C(=O)c3cccc4cccc(c34)C2=O)cc1	none
Cc1ccc(-n2nc3cc(C)c(NC(=S)NC(=O)/C=C/c4ccco4)cc3n2)cc1	Shiga inhibitor active, Cycloheximide cs 70, NS1 function inh inconclusive
COc1cccc(OC)c1C(=O)Nc1cc(C)on1	none
Nc1nccc(-c2cccs2)n1	none (no result: NS1 function inh)
CCc1nn(CCCC(=O)N2CCN(c3cccc(C)c3C)CC2)c(=O)c2cc3occc3n12	none
N#C/C(=C\c1cccs1)C(=O)NCc1ccco1	Shiga inhibitor 56, Cycloheximide cs 39
c1ccc(-c2nnsc2Sc2ccccn2)cc1	Shiga inhibitor 56, Cycloheximide cs 32 (no result: NS1 function inh)
Cc1ccc2cc(-c3noc(C(C)(C)C)n3)c(=O)[nH]c2c1	none
Cc1cccc(NC(=O)c2cnn(-c3ccccc3)c2C)c1C	Shiga inhibitor 41, Cycloheximide cs 27
COc1ccc(C2=NN(C(=O)c3cccs3)C(c3ccccc3O)C2)cc1 (centres undefined)	Cycloheximide cs 26.2 (no result: NS1 function inh)
Cc1ccc2[nH]c(-c3ccccc3)cc(=O)c2c1	Cycloheximide cs 30
COc1cc(/C=N/NC(=O)C2CC(=O)N(c3ccc(C)cc3)C2)cc(OC)c1OC (centres undefined)	none
CCOC(=O)Cc1ccc(NC(=O)c2ccccc2Br)cc1	Cycloheximide cs 19.0
CC(C)[C@H](NC(=O)c1ccco1)C(=O)NC12CC3CC(CC(C3)C1)C2	none
O=C(Nc1ccc(N2CCN(Cc3ccccc3Cl)CC2)cc1)c1cccnc1	none
Cc1ccc2nc(-c3ccc(NC(=O)CSCC(=O)O)cc3)sc2c1	Shiga inhibitor 87, Cycloheximide cs 55
CC(=O)Nc1ccc(-c2nnc(SCC(=O)c3ccc4c(c3)Cc3ccccc3-4)n2C)cc1	none
O=C(Nc1ccc2c(c1)C(=O)NC2=O)c1cccc(Cl)c1	none
C=CCc1c(NCCO)nc(C)[nH]c1=O	Cycloheximide cs 20
O=C(c1ccc(Cl)c(NC2=NC3CS(=O)(=O)CC3S2)c1)N1CCN(c2ccc(F)cc2)CC1 (centres undefined)	none
Cc1cc2c(cc1C)/C(=N/NC(=O)c1ccccn1)CCC2	Shiga inhibitor 48.8, Cycloheximide cs 53.2
CCc1ccc(-c2csc3nc[nH]c(=O)c23)cc1	Cycloheximide cs 22
CC(=NCc1ccco1)c1c(C)[nH]n(-c2nc3ccccc3s2)c1=O	Shiga inhibitor 56, Cycloheximide cs 48
CC(C)Oc1cccc(-c2nnc(SCC(=O)Nc3ccc4c(c3)OCCO4)n2N)c1	Cycloheximide cs 34
COC(=O)c1nnn(-c2nonc2N)c1-c1cccs1	none
CCn1c(SCC(=O)Nc2nccs2)nnc1-c1ccc(S(=O)(=O)N2CCCCCC2)cc1	none
Cc1ccccc1N=Cc1cccc(O)c1O	none
COc1ccc(C(=O)Nc2ncc3c(n2)CC(C)CC3=O)cc1 (centres undefined)	Cycloheximide cs 19.1
Cc1ccc(N(O)C(=O)NCCCCNC(=O)N(O)c2ccc(C)cc2)cc1	Shiga inhibitor 51.6, Cycloheximide cs 35.9
O=C(Nc1ccc(NC(=O)C2CC2)cc1)c1cccs1	Shiga inhibitor 67, Cycloheximide cs 43
COc1cccc(CNC(=O)CCc2nnc(C3CCCCC3)o2)c1	none
COc1ccc(OC)c(CC(NC(C)=O)C(=O)NC2CCN(c3nc(C)cc(C)c3C#N)CC2)c1 (centres undefined)	none
Cc1ccc(NC(=O)C(c2ccccc2)N2CCN(C(=O)c3ccco3)CC2)cc1Cl (centres undefined)	none (no result: Shiga inhibitor, Cycloheximide cs, NS1 function inh)
O=C(O)[C@H]1CCCN1	none (no result: NS1 function inh, SARS PLpro yeast)
Cc1ccccc1NC(=O)C(=O)NC(C)CCc1ccccc1 (centres undefined)	none
COc1ccc(OCc2cc(C(=O)NC3Cc4ccccc4C3)no2)c(Cl)c1	none
O=C(Nc1ccc(S(=O)(=O)N2CCCCCC2)cc1)c1ccco1	Shiga inhibitor 40, Cycloheximide cs 23
O=C(CSC1=NCCS1)Nc1nc2ccccc2s1	Shiga inhibitor 81.2, Cycloheximide cs 28.2
Cc1ccc(NC2=CC(=O)C(=O)c3ccccc32)c(C)c1	none (no result: Shiga inhibitor, Cycloheximide cs, NS1 function inh)
Cc1ccc(-c2ccc(SCC(=O)N3CCc4ccccc43)nn2)cc1	none
O=C(Nc1cccc(Cl)c1)c1nc[nH]c1C(=O)N1CCc2ccccc2C1	none (no result: Shiga inhibitor, Cycloheximide cs, NS1 function inh)
COc1cccc([C@@H]2CC=C(C(=O)O)CN2S(=O)(=O)c2ccc(C)cc2)c1	none (no result: Shiga inhibitor, Cycloheximide cs, NS1 function inh)
COc1ccc(-c2nc(=S)c3ccc4ccccc4c3[nH]2)cc1	none
CN(C)S(=O)(=O)c1ccc(N=Cc2c(C(F)(F)F)[nH]n(C)c2=O)cc1	none (no result: NS1 function inh)
COc1ccc(-c2ccc(C(=O)C3CC3)cc2)cc1	Shiga inhibitor 65, Cycloheximide cs 16
Cc1ccc2nc(-c3cc(N)cc(N)c3)oc2c1	Cycloheximide cs 16.6
COc1ccccc1N(CC(=O)NCCSc1ccc(Cl)cc1)S(C)(=O)=O	none
CC(=O)Nc1ccccc1C(F)(F)F	none
COc1ccc(CNc2ccc(C)c(C)c2)c(OC)c1OC	Cycloheximide cs 24 (no result: NS1 function inh)
O=c1nc2c(-c3cccc(Br)c3)n[nH]n2c2ccccc12	none

Compound activity: PubChem, National Center for Advancing Translational Sciences (NCATS)
